Results published in the supplement of paper PMC4466140.

target: CaNbp2; assay: SPOT peptide array binding signal intensity (averaged, normalized) (arbitrary units (background-subtracted, floor 0; scale differs between SH3 domains)); higher = stronger binding of the SH3 domain to the peptide
Experimental: (§1)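 GST-tagged SH3 domains from S. cerevisiae (Sc), A. gossypii (Ag), C. albicans (Ca) and S. pombe (Sp) were incubated at 10 ug/ml overnight at 4 C on cellulose SPOT membranes carrying 292 synthetic 15-mer peptides mined from the S. cerevisiae proteome (cysteines replaced by serines). Binding was detected with anti-GST antibody, HRP secondary and chemiluminescence, quantified with Genespotter, and reported as normalized spot intensities averaged over biological replicates.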

Binder	SPOT peptide array binding signal intensity
VRTRRRPPPPPIPST	610

target: CaRvs167; assay: as above
Experimental: as §1

Binder	SPOT peptide array binding signal intensity
VRTRRRPPPPPIPST	48.5

target: CaRvs167-3; assay: as above
Experimental: as §1

Binder	SPOT peptide array binding signal intensity
VRTRRRPPPPPIPST	2

target: CaSho1; assay: as above
Experimental: as §1

Binder	SPOT peptide array binding signal intensity
VRTRRRPPPPPIPST	25.5

target: CaSla1-D1-D2; assay: as above
Experimental: as §1

Binder	SPOT peptide array binding signal intensity
VRTRRRPPPPPIPST	2380

target: CaSla1-D3; assay: as above
Experimental: as §1

Binder	SPOT peptide array binding signal intensity
VRTRRRPPPPPIPST	296

target: ScAbp1; assay: as above
Experimental: as §1

Binder	SPOT peptide array binding signal intensity
VRTRRRPPPPPIPST	19

target: ScBbc1; assay: as above
Experimental: as §1

Binder	SPOT peptide array binding signal intensity
VRTRRRPPPPPIPST	358

target: ScBem1-D1; assay: as above
Experimental: as §1

Binder	SPOT peptide array binding signal intensity
VRTRRRPPPPPIPST	46

target: ScBzz1-D1; assay: as above
Experimental: as §1

Binder	SPOT peptide array binding signal intensity
VRTRRRPPPPPIPST	1430

target: ScBzz1-D2; assay: as above
Experimental: as §1

Binder	SPOT peptide array binding signal intensity
VRTRRRPPPPPIPST	210

target: ScCyk3; assay: as above
Experimental: as §1

Binder	SPOT peptide array binding signal intensity
VRTRRRPPPPPIPST	20.5

target: ScFus1; assay: as above
Experimental: as §1

Binder	SPOT peptide array binding signal intensity
VRTRRRPPPPPIPST	10

target: ScHof1; assay: as above
Experimental: as §1

Binder	SPOT peptide array binding signal intensity
VRTRRRPPPPPIPST	0.75

target: ScHse1; assay: as above
Experimental: as §1

Binder	SPOT peptide array binding signal intensity
VRTRRRPPPPPIPST	186

target: ScLsb1; assay: as above
Experimental: as §1

Binder	SPOT peptide array binding signal intensity
VRTRRRPPPPPIPST	96.8

target: ScLsb2; assay: as above
Experimental: as §1

Binder	SPOT peptide array binding signal intensity
VRTRRRPPPPPIPST	144

target: ScLsb3; assay: as above
Experimental: as §1

Binder	SPOT peptide array binding signal intensity
VRTRRRPPPPPIPST	584

target: ScLsb4; assay: as above
Experimental: as §1

Binder	SPOT peptide array binding signal intensity
VRTRRRPPPPPIPST	23.5

target: ScMyo3; assay: as above
Experimental: as §1

Binder	SPOT peptide array binding signal intensity
VRTRRRPPPPPIPST	851

target: ScMyo5; assay: as above
Experimental: as §1

Binder	SPOT peptide array binding signal intensity
VRTRRRPPPPPIPST	892

target: ScNbp2; assay: as above
Experimental: as §1

Binder	SPOT peptide array binding signal intensity
VRTRRRPPPPPIPST	1260

target: ScPex13; assay: as above
Experimental: as §1

Binder	SPOT peptide array binding signal intensity
VRTRRRPPPPPIPST	269

target: ScRvs167; assay: as above
Experimental: as §1

Binder	SPOT peptide array binding signal intensity
VRTRRRPPPPPIPST	624

target: ScSho1; assay: as above
Experimental: as §1

Binder	SPOT peptide array binding signal intensity
VRTRRRPPPPPIPST	141

target: ScSla1-D1-D2; assay: as above
Experimental: as §1

Binder	SPOT peptide array binding signal intensity
VRTRRRPPPPPIPST	3390

target: ScSla1-D3; assay: as above
Experimental: as §1

Binder	SPOT peptide array binding signal intensity
VRTRRRPPPPPIPST	488

target: SpAbp1-D1; assay: as above
Experimental: as §1

Binder	SPOT peptide array binding signal intensity
VRTRRRPPPPPIPST	13.5

target: SpBbc1; assay: as above
Experimental: as §1

Binder	SPOT peptide array binding signal intensity
VRTRRRPPPPPIPST	77.2

target: SpBzz1-D1; assay: as above
Experimental: as §1

Binder	SPOT peptide array binding signal intensity
VRTRRRPPPPPIPST	2830

target: SpBzz1-D2; assay: as above
Experimental: as §1

Binder	SPOT peptide array binding signal intensity
VRTRRRPPPPPIPST	430

target: SpCyk3; assay: as above
Experimental: as §1

Binder	SPOT peptide array binding signal intensity
VRTRRRPPPPPIPST	2

target: SpHof1; assay: as above
Experimental: as §1

Binder	SPOT peptide array binding signal intensity
VRTRRRPPPPPIPST	248

target: SpHof1-2; assay: as above
Experimental: as §1

Binder	SPOT peptide array binding signal intensity
VRTRRRPPPPPIPST	73

target: SpHof1-3; assay: as above
Experimental: as §1

Binder	SPOT peptide array binding signal intensity
VRTRRRPPPPPIPST	88.2

target: SpHse1; assay: as above
Experimental: as §1

Binder	SPOT peptide array binding signal intensity
VRTRRRPPPPPIPST	42.8

target: SpLsb1; assay: as above
Experimental: as §1

Binder	SPOT peptide array binding signal intensity
VRTRRRPPPPPIPST	63.5

target: SpLsb4; assay: as above
Experimental: as §1

Binder	SPOT peptide array binding signal intensity
VRTRRRPPPPPIPST	1370

target: SpMyo1; assay: as above
Experimental: as §1

Binder	SPOT peptide array binding signal intensity
VRTRRRPPPPPIPST	1460

target: SpNbp2; assay: as above
Experimental: as §1

Binder	SPOT peptide array binding signal intensity
VRTRRRPPPPPIPST	≤ 0

target: SpPex13; assay: as above
Experimental: as §1

Binder	SPOT peptide array binding signal intensity
VRTRRRPPPPPIPST	30

target: SpRvs167; assay: as above
Experimental: as §1

Binder	SPOT peptide array binding signal intensity
VRTRRRPPPPPIPST	265

target: SpSla1-D1-D2; assay: as above
Experimental: as §1

Binder	SPOT peptide array binding signal intensity
VRTRRRPPPPPIPST	520

target: SpSla1-D3; assay: as above
Experimental: as §1

Binder	SPOT peptide array binding signal intensity
VRTRRRPPPPPIPST	1
